Compound activity as filed in PubChem BioAssay.
Rows were chosen to be rich in hits. Some 11% of all compounds tested hit in one or more screens of this group.
FLuc inh-1: Firefly luciferase inhibition profiling of diverse chemical library using quantitative high-throughput screening | hit rate 2.5% among 76,000 | purified P. pyralis luciferase, luminescence, biochemical | Potency, µM (top dose mostly 115 µM), most hits filed as inhibitors; note: % is set by controls: 0 for no effect and ±100 for the full control effect; nearly all actives have a fitted effect of over 65% in size
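Purified 10nM P. pyralis luciferase with 10uM D-luciferin and 10uM ATP in 50mM Tris acetate pH 7.5, 10mM Mg acetate, 0.01% Tween-20, 0.05% BSA. qHTS titration; luminescence read by CCD imager.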
3T3 cytotox: Cytotoxic Profiling in NIH 3T3 Cell Line of Diverse Libraries Using Quantitative High-Throughput Screening | Potency, µM (titrated, usually from 96.7 µM), for inactives: at the top dose activity change, negative = cytotoxicity, most hits filed as inhibitors | hit rate 4.3% among 94,000 | NIH 3T3 viability, CellTiter-Glo ATP luminescence, 48-72 h | AID 1345082, 2018; note: % is set by controls: 0 for no effect and ±100 for the full control effect; nearly all actives have a fitted effect of over 55% in size
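Viability of NIH 3T3 cells after 48 or 72 hr compound treatment at 37 °C was assessed by CellTiter-Glo, with luminescence imaged following a 10 min room-temperature step.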
HEK293 tox: Cytotoxic Profiling in HEK 293 Cell Line of Diverse Libraries Using Quantitative High-Throughput Screening | hit rate 6.6% among 94,000 | HEK 293 viability, ATP luminescence (CellTiter-Glo), 48-72 h | Potency, µM (titrated, usually from 115 µM), inactives show top-dose activity change, negative = cytotoxicity, usual class: inhibitors | AID 1345083, 2018; note: % is set by controls: 0 for no effect and ±100 for the full control effect; nearly all actives have a fitted effect of over 60% in size
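qHTS cytotoxicity; HEK 293, 250 cells/well; compound pinned; 48 or 72 hr, 37 degree Celsius, 5% CO2, 95% humidity; CellTiter-Glo, 10 min RT; luminescence (ATP).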
hNpr1 antagonist: Natriuretic polypeptide receptor (hNpr1) antagonism - Primary qHTS; Atrial natriuretic peptide receptor 1 (Homo sapiens), P16066; HEK293 hNpr1 GloSensor cGMP, ANP-stimulated luminescence; Potency, µM (series often up to 46.3 µM), inactives show top-dose activity change, negative = inhibition, actives largely listed as inhibitors; hit rate 1.6% among 76,000; calls by dose curve; note: % is set by controls: 0 for no effect and ±100 for the full control effect; nearly all actives have a fitted effect of over 60% in size
Target sequence (P16066 whole entry, looked up): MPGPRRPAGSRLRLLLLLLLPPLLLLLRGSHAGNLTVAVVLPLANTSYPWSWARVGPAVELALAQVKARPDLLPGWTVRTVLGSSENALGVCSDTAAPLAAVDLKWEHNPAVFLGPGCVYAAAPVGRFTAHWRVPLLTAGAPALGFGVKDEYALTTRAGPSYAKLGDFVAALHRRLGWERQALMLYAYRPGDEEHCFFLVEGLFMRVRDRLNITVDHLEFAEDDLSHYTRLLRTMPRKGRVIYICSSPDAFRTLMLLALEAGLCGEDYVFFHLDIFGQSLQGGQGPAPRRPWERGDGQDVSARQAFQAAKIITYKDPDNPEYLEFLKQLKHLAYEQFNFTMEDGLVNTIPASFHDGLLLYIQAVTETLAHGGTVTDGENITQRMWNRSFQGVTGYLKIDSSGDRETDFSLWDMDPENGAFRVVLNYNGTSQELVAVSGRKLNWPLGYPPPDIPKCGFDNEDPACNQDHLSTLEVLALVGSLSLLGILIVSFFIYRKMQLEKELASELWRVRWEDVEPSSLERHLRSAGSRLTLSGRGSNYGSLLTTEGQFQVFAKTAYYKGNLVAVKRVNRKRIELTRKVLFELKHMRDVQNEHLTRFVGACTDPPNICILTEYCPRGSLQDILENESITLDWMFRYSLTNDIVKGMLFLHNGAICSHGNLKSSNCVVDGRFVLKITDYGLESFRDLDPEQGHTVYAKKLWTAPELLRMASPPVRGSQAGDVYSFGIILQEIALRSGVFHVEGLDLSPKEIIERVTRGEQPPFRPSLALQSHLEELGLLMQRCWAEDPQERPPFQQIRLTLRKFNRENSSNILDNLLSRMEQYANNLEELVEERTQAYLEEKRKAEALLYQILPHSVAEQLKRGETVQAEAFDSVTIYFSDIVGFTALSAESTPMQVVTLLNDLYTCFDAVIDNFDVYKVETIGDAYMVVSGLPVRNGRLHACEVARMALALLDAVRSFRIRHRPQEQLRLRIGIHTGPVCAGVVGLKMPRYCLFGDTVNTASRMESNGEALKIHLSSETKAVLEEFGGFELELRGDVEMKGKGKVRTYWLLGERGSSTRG
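HEK293 cells stably expressing human Npr1 and cGMP GloSensor pGS-40F, loaded 2 h with 2% GloSensor reagent, given compound 30 min at room temperature. Luminescence read before and 20 min after 0.1 nM hNppA.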
FLuc SDR -ATP: Firefly luciferase (FLuc-C-HiBiT) SDR gain of signal screen - without ATP. shares compounds with FLuc inh-1. Purified FLuc-C-HiBiT, Nano-Glo HiBiT luminescence, no ATP. Potency, µM (top dose mostly 32.7 µM), for the others: top-dose activation (signal gain), usual class: activators. hit rate 7.8% among 1,300. AID 1963318, 2024; note: nearly all actives have a fitted effect of over 55% in size
FLuc SDR ATP: Firefly luciferase (FLuc-C-HiBiT) SDR gain of signal screen - plus ATP | shares compounds with FLuc inh-1 | purified FLuc-C-HiBiT + ATP, HiBiT complementation luminescence | Potency, µM (top dose mostly 32.7 µM), for inactives: top-dose activation (gain of signal), usual class: activators | hit rate 8.7% among 1,300;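 note: signal reports ligand binding via conformational change of the enzyme rather than luciferase catalysis; % of control where 0% means no effect; nearly all actives have a fitted effect of over 55% in size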
FLuc inh-2: Firefly luciferase (FLuc-C-HiBiT) enzymatic inhibition screen - Functional assay. AID 1963320, 2024. purified FLuc-C-HiBiT enzyme, luciferin luminescence. hit rate 42% among 1,300. Potency, µM (titrated, usually from 32.7 µM), without a hit: at the top dose activity change, negative = inhibition, most hits filed as inhibitors. shares compounds with FLuc inh-1; note: % is set by controls: 0 for no effect and ±100 for the full control effect; nearly all actives have a fitted effect of over 70% in size
* marks the source's active call; other numbers are inactive results; i = inactive; u = inconclusive; x = not tested or not shown; [ ] = remark or other dose. Unless noted, calls come from the whole dose curve; as a rule, active = well fitted curve in the direction sought with a large enough effect; inconclusive = small, poorly fitted or top-dose-only effect, or another doubt; inactive = no such curve, though single readings can be large; an effect the other way counts as inactive or inconclusive. Potency is the fitted concentration of half-maximal effect.

SMILES	FLuc inh-1	3T3 cytotox	HEK293 tox	hNpr1 antagonist	FLuc SDR -ATP	FLuc SDR ATP	FLuc inh-2
CN(C(=O)OC(C)(C)C)c1ccc(-c2nc3ccccc3s2)cc1	x	x	x	x	1.4µM*	0.351µM*	0.0989µM*
Oc1ccccc1CN1CCNc2cc(Nc3ccccc3)ncc2C1	5.62µM*	31.6µM*	28.2µM*	-24.8%[70.6 µM]	17.0%	12.2%	u
Cc1ccc(NC(=O)N2CCC(CCNC(=O)c3ccc(F)cc3)CC2)cc1F	10µM*	u	u	-27.5%	21.1%	12.7%	u
COc1cccc(Nc2cc3c(cn2)CN(C(C)=O)CCN3)c1	1.78µM*	u	u	-30.4%[70.6 µM]	u	u	9.04µM*
O=C(Nc1ccccc1-c1nc2ccccc2s1)c1cc(Cl)cc(Cl)c1	x	x	x	x	10.0%	8.9%	2.2%
CCN(CC)c1cc(CCC(=O)O)ccn1	6.31µM*	1.3%	-7.4%	-26.7%	13.3%	1.57µM*	1.4µM*
COc1ccccc1-n1c(=O)c(C(=O)N2CCN(C(=O)c3ccc(C)cc3)CC2)nc2cccnc21	x	-3.3%	i	x	x	x	x
O=C(NCc1ccc(Cl)cc1)C1CCN(C(=O)c2ncn3c2COC(c2ccccc2)C3)CC1 (centres undefined)	8.91µM*	-7.2%	-17.1%	-23.2%	14.5%	u	3.94µM*
CCc1ccccc1NC(=O)c1cc2c(=O)[nH]c(C)cn2n1	12.6µM*	i	-2.5%	-5.3%	16.7%	13.0%	u
Cc1noc(-c2ccc(OC3CN(C(=O)CN4C(=O)CCC4=O)C3)cc2)n1	x	-21.1%	-4.3%	x	x	x	x
Cn1cc(-c2ccc(Cl)cc2)cc1C(=O)O	u	u	u	-4.1%	10.1%	9.6%	-14.8%
CCOC(=O)[C@H]1C[C@]2(CCCCN(CCOC(C)=O)C2=O)N(C(=O)c2ccccc2)[C@H]1c1ccco1	x	u	-9.9%	x	x	x	x
Nc1nc2c([nH]c(=O)n2C2OC(CO)C(O)C2O)c(=O)[nH]1 (centres undefined)	x	x	x	x	14.3%	8.3%	0.5%
COc1ccccc1-c1nc2cc(NC(=O)c3ccccc3Cl)ccc2o1	x	x	x	x	15.8%	12.7%	u
Cc1ccc(C(=O)N2CCN(C(=O)c3nnn4c3COC(c3ccccc3)C4)CC2)s1 (centres undefined)	i	-20.1%	u	-21.9%	x	x	x
Fc1cc(F)cc(Cc2nc3nccc(-c4ccccc4)n3n2)c1	i	-29.9%	u	-1.3%	x	x	x
Cc1cnn(Cc2cc(C(=O)N3CCCCCC3c3nnc(-c4ccccc4)o3)no2)c1 (centres undefined)	i	-10.0%	3.2%	0.8%	x	x	x
Cc1[nH]cnc1CN1CCNc2cc(Nc3ccccc3)ncc2C1	6.31µM*	u	u	-5.1%[70.6 µM]	27.5%[49.3 µM]	15.9%[49.3 µM]	u
COc1ccccc1OC(C)C(=O)Nc1ccc(-c2nc3ccccc3s2)cc1 (centres undefined)	x	x	x	x	14.6%	12.6%	-9.5%
Cn1cc(CN2CCc3nc(C(=O)Nc4ccccc4)oc3CC2)cn1	x	x	x	x	23.1%[49.3 µM]	17.0%[49.3 µM]	u
Cc1ccc2c(c1)sc1nc(-c3cc4ccccc4oc3=O)cn12	x	x	x	x	28.6%	u	0.248µM*
CC1Oc2ccc(NC(=O)c3ccccc3F)cc2CN(CCOc2ccccc2)C1=O (centres undefined)	i	u	u	-19.2%	x	x	x
CCCNC(=O)N(C1CCOCC1)C1CCN(S(=O)(=O)c2ccc(C)cc2C)CC1	i	-7.2%	6.8%	1.8%	x	x	x
Cc1ccc(C(=O)Nc2onc3c2CCCC3)cc1	x	x	x	x	u	3.94µM*	0.989µM*
O=C(COc1ccccc1F)Nc1ccc(-c2nc3ccccc3s2)cc1	x	x	x	x	10.0%	7.5%	-4.8%
SMILES	FLuc inh-1	3T3 cytotox	HEK293 tox	hNpr1 antagonist	FLuc SDR -ATP	FLuc SDR ATP	FLuc inh-2
c1cncc(Nc2cc3c(cn2)CN(Cc2cnc[nH]2)CCN3)c1	x	x	x	x	11.0%	8.7%	-8.4%
Cc1ccc(C)c(N2CCN(C(=O)C3CCN(c4nc(-c5ccc(C(C)C)cc5)no4)CC3)CC2)c1	x	x	x	x	21.9%	u	u
CN(Cc1cc(C[C@@H]2C[C@H](NS(C)(=O)=O)C2(C)C)no1)c1ccccc1	i	u	u	-9.7%[70.6 µM]	x	x	x
COCCCn1c(=O)c(C(=O)N2CCN(C(=O)c3cccc(OC)c3)CC2)nc2cccnc21	x	-11.1%	i	x	x	x	x
Cc1cccc(-n2c(=O)c3c(cc(C)n3C)n(CC(=O)Nc3ccc4c(c3)OCO4)c2=O)c1	i	0.8%	-6.9%	3.0%	x	x	x
COc1cccc(-c2nc(-c3cccc(C(=O)O)c3)no2)c1	x	x	x	x	12.4µM*	0.007µM*	0.0039µM*
O=C(Nc1ccc(-c2nc3ccccc3s2)cc1)c1c(F)c(F)c(F)c(F)c1F	x	x	x	x	13.2%	9.8%	4.8%
c1ccc(Nc2cc3c(cn2)CN(Cc2ccn[nH]2)CCN3)cc1	7.94µM*	u	u	-20.8%[70.6 µM]	28.2%[49.3 µM]	15.5%[49.3 µM]	u
CC(=O)N1CCNc2cc(Nc3cccc(N(C)C)c3)ncc2C1	2.82µM*	u	u	-1.3%[70.6 µM]	31.4%[49.3 µM]	u	16.1µM*
CN(C)c1nc2c(c(=O)[nH]1)CCN(Cc1ccc(Br)cc1)CC2	i	i	4.0%	-1.9%	x	x	x
COc1ccc(-c2cn3cc(C(=O)N4CCN(C(C)=O)CC4)nc3s2)cc1	x	-14.1%	-8.5%	x	x	x	x
COc1ccc2nc(CO[C@H]3CN(C(=O)c4ccccc4)C[C@H]3F)[nH]c2c1	u	-18.5%[138 µM]	-23.1%[172 µM]	0.1%[70.6 µM]	x	x	x
COc1cccc(OC)c1C(=O)Nc1ccc2c(c1)CN(Cc1ccccc1F)C(=O)C(C)O2 (centres undefined)	i	-7.1%	u	-4.1%	x	x	x
COc1ccccc1NC(=O)N1CCc2cc(OC)c(OC)cc2C1CNC(=O)c1ccccc1 (centres undefined)	i	u	u	-0.3%	x	x	x
